The text below walks through data of PubChem BioAssay (NCI).

About 79,000 compounds went through this panel and 15% of them were active in at least one assay; those are over-represented in the sample as a whole. Unmarked numbers belong to inactive results. Activity calls are given as the source filed them. Cut-off read from the data, not from the text of the source: active = growth inhibition above about 70%; inactive = the rest.

This test is described as follows: NCI Yeast Anticancer Drug Screen. Data for the mec2-1 strain (AID 157). To be noted: S. cerevisiae mec2-1 strain, at 11.0 µM, active compounds read high. The gist of the method: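 Test agents were screened against the mec2-1 yeast strain, with defined DNA repair or cell cycle alteration. Growth was scored as inhibition against vehicle-only controls.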
With `C/C(=N\NC(=S)SCc1ccccc1)c1ccccn1`, the growth inhibition was 92% (active).

Take `CC[C@@]1(O)C(=O)OCc2c1cc1n(c2=O)Cc2cc3c(N)cccc3nc2-1`: the growth inhibition was 18%.

Regarding `CN(C)c1ccc(Sc2ccc3nc(N)nc(N)c3c2)cc1`, the growth inhibition is -4%.

For `CC(=O)OCCOCNC(=S)N/N=C(\C)c1cnccn1`, the growth inhibition is -2%.

In the case of `COc1ccc(C2c3cc4c(cc3OC(C)(O)C2C)OCO4)c(OC)c1` (centres undefined), the growth inhibition is 9%.

As to `COc1cc(C2SCC(=O)N2c2ccc(-c3ccc(-n4c(-c5ccccc5)nc5ccccc5c4=O)cc3)cc2)cc(OC)c1OC` (centres undefined), the growth inhibition was 2%.

As to `COc1ccc(Br)c(C(=O)Sc2nnnn2-c2cccc(Cl)c2)c1`, the growth inhibition was -14%.

Turning to `O=C(NNc1ccnc2cc(Cl)ccc12)/C(=C\c1ccccc1Cl)NC(=O)c1ccccc1`, the growth inhibition was -1%.

With `CSC(=S)Nc1cccc(C)n1`, the growth inhibition was -58%.

Turning to `O=C(/C=C\c1ccc(Cl)cc1Cl)c1cccs1`, the growth inhibition was 1%.

Turning to `COc1ccc(-c2cn(-c3ccc(I)cc3)c3ncnc(N)c23)cc1`, the growth inhibition is -5%.

With `CN(C)c1ccc(C(C#N)=C(C#N)C#N)cc1`, the growth inhibition was 9%.

As to `COc1cc(/C=C2\CCc3ccccc3C2=O)cc(OC)c1OC`, the growth inhibition was 1%.

For the compound `CC(C)/C(Cl)=N\OC(=O)Nc1cccc(Cl)c1`, the growth inhibition was 2%.

Regarding `CC1(C)[C@@H]2CC[C@]1(C)[C@H](OC(=O)CSC#N)C2`, the growth inhibition was 27%.

In the case of `NNC(=O)CCc1ccc2ccc3ccccc3c2c1`, the growth inhibition was 0%.

`COc1ccc(/C(C)=N/OC(=O)c2c(-c3ccccc3Cl)noc2C)cc1CN1CCOCC1`: the growth inhibition is -12%.

Take `C=CC(C)(O)CCC1C(=C)C(O)CC2C(C)(C)CCCC12C` (centres undefined): the growth inhibition was -10%.

As to `S=C(Nc1ccc(Cl)c(Cl)c1)SCc1ccc2c(c1)OCO2`, the growth inhibition is 100% (active).

Consider `COc1cc(C2C3=C(COC3=O)Oc3cc4c(cc32)OCO4)ccc1O` (centres undefined), for which the growth inhibition is -3%.

Consider `S=C(Nc1ccc(Cl)cc1)SC1CCCCC1`, for which the growth inhibition is 93% (active).

For the compound `Nc1nc(-c2cccnc2)cc(-c2cc(-c3cccnc3)nc(N)n2)n1`, the growth inhibition was -1%.

With `COC1=CC(=O)C2C(C1=O)C(c1ccc(Cl)cc1)[C@@H]2C` (some centres undefined), the growth inhibition was 99% (active).

Consider `c1ccc(-c2nc3cccnc3s2)cc1`, for which the growth inhibition is -3%.

As for `O=[N+]([O-])c1cc(CCl)ccc1CCl`, the growth inhibition is 37%.

`COc1ccc(/C=C2\SC(=S)N(/C=C/c3nc4ccccc4[nH]c3=O)C2=O)cc1OC`: the growth inhibition was 17%.

Turning to `CCCN(CCC)CC(O)c1cc(-c2ccc(Cl)cc2)nc2c(C)c(Cl)ccc12` (centres undefined), the growth inhibition is 99% (active).

As for `O=C(Nc1ccccc1)OCCc1ccc(Cl)c(Cl)c1`, the growth inhibition is -3%.

For the compound `CC(O)C(O)C(O)C(/C=N\Nc1ccccc1)=N/Nc1ccccc1` (centres undefined), the growth inhibition was 11%.

In the case of `C#CCCCc1ccccc1`, the growth inhibition is -41%.

Take `CC(=O)Cc1ccc[cH-]1.[Fe+2].c1cc[cH-]c1`: the growth inhibition is -1%.

As to `Cc1cc(I)ccc1N`, the growth inhibition is -2%.

Consider `FC(F)(F)c1cc(NC(=S)N2c3ccccc3-n3cccc3C2c2cccnc2)cc(C(F)(F)F)c1` (centres undefined), for which the growth inhibition is -2%.

As for `CC(C)(CN1CCCCC1)C(=O)CC(SCCS(=O)(=O)O)c1ccc(Br)cc1` (centres undefined), the growth inhibition was 14%.

For `C[Si](C)(C)CNC(=O)OCc1ccccc1`, the growth inhibition was 1%.

Turning to `CC(C(=O)N1C(=O)N(C(=O)[C@H](C)C(O)c2ccccc2)[C@H](c2ccccc2)[C@H]1c1ccccc1)[C@@H](O)c1ccccc1` (some centres undefined), the growth inhibition is 8%.

For the compound `Oc1cccc2c(Cl)ccnc12`, the growth inhibition is 99% (active).

Regarding `O=C1C=CC(=C(c2ccccc2)c2ccccc2)c2ccccc21`, the growth inhibition was 1%.

In the case of `S=C(S)NN1CCOCC1`, the growth inhibition was 32%.
